Experimental data: paper PMC4336329 (PLoS ONE, 2015)
In all, about 310,000 compounds went through this assay and about 14,000 (4.5%) showed an effect of 50% or more. Effects have a minus sign here. What follows is part of a selection rich in strong results, with near analogues and random picks from the rest.

Target: human ether-à-go-go-related gene (hERG) potassium channel (human, UniProt Q12809)
Test: primary screen, population patch clamp on CHO cells stably expressing hERG; higher = less effect of the substance
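Further: peak tail current of the secondary pulse compared with the same well before compound.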

Chain of human ether-à-go-go-related gene (hERG) potassium channel (Q12809 whole entry, looked up): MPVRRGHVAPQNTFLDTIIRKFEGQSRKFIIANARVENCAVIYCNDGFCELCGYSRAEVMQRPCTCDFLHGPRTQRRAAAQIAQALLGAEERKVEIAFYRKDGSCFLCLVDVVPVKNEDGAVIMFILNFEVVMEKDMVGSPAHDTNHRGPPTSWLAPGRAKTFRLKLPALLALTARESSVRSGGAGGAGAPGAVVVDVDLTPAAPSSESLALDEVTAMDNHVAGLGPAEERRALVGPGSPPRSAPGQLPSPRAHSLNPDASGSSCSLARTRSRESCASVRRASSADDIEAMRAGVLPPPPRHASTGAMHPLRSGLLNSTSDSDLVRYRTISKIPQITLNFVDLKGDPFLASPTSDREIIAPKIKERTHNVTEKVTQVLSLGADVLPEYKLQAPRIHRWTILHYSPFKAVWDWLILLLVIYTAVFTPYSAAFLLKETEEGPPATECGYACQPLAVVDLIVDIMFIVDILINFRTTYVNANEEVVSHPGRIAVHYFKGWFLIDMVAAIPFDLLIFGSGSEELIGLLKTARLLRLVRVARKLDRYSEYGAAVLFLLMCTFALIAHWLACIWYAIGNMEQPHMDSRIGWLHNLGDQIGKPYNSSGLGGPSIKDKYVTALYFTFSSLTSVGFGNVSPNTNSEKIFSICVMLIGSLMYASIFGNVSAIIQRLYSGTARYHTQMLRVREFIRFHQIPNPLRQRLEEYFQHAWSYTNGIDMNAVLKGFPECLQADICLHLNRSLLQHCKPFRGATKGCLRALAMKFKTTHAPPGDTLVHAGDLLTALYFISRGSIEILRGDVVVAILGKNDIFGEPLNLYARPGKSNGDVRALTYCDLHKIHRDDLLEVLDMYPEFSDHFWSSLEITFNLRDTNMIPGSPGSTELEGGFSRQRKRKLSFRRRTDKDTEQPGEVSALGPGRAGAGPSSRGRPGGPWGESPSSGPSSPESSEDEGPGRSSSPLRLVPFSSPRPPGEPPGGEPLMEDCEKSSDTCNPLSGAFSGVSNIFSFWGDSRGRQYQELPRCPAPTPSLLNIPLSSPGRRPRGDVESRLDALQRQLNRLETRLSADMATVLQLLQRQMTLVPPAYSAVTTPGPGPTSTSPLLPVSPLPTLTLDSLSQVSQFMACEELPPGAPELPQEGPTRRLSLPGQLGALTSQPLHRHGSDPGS

SMILES	hERG current change (%, negative = inhibition) at 10uM
O=C(COC(=O)c1ccccc1NCCO)Nc1cc(C(F)(F)F)ccc1N1CCOCC1	-60.2%
Cc1ccc(C)c(S(=O)(=O)N2CCN(CC(=O)Nc3cc(C)on3)CC2)c1	-12.6%
CCSCCOC(=O)C1=C(C)NC(=O)NC1c1ccc2c(c1)OCO2 (centres unmarked)	-13.4%
COc1ccccc1N1CCN(C(=O)Nc2ccc([N+](=O)[O-])cc2)CC1	-52.4%
Cc1ccccc1OCC(=O)Nc1ccc(N2CCN(C)CC2)c(Cl)c1	-68.8%
C[C@@H]1CN(C2CCN(Cc3nc(C(c4ccccc4)c4ccccc4)no3)CC2)C[C@H](C)O1	-38.6%
O=C(Nc1ccccc1N1CCCC1)c1cccnc1Cl	4.72%
O=C(NCCCN1CCOCC1)c1cc2c(s1)-c1ccccc1OC2	-44.5%
O=C(O)c1ccc(Nc2nc(-c3cccnc3)cs2)cc1O	9.69%
CC(C)(CNC(=O)c1cc(-c2ccc(Cl)s2)nc2ccccc12)N1CCOCC1	-55.1%
c1ccc(C2Nc3ccccc3-c3nc4ccccc4n32)cc1 (centres unmarked)	-18.1%
Cn1c2ccccc2c2nnc(SCC(=O)Nc3cccc(O)c3)nc21	-45.6%
O=C(CN1CCN(Cc2ccc(Cl)cc2)C1=O)NCc1cccs1	-57.6%
O=C(Nc1ccccc1)Nc1ccncc1	6.4%
CCN(CC)C(=O)C1CCCN(c2ccc([N+](=O)[O-])cc2/C=N/NC(=O)c2cccc(O)c2)C1 (centres unmarked)	-16.9%
CCCCC1(CCCC)C(=O)NC(=Nc2cccc(C)c2)NC1=O	0.0469%
CCCn1c2ccccc2c2cnn(CC(=O)NCCCN3CCN(c4ccccc4)CC3)c(=O)c21	-74.2%
CC1CCN(c2ccc(S(=O)(=O)NC3=NCCCCC3)cc2[N+](=O)[O-])CC1	-11.2%
Cc1ccc(/C=C2\C(=O)Nc3ccccc32)o1	5.04%
CCN(CC(=O)Nc1ccccc1-c1ccccc1)Cc1nc2ccccc2c(=O)[nH]1	-23.4%

SMILES	hERG current change (%, negative = inhibition) at 10uM
CC1CCc2c(sc3nc(CN4CCOCC4)nc(N4CCc5ccccc5C4)c23)C1 (centres unmarked)	-8.23%
COc1ccc(S(=O)(=O)N2CCC(C(=O)NCCC(=O)NCc3ccncc3)CC2)cc1	11%
Cc1cc(NC(=O)C(Cl)c2ccccc2)no1 (centres unmarked)	-0.0237%
O=C(CSc1nc(=O)n(CCCN2CCOCC2)c2c1CCC2)Nc1cccc(F)c1	-37.4%
Cl.Oc1ccc2c3c1O[C@H]1c4[nH]c5ccccc5c4C[C@@]4(O)[C@@H](C2)N(CC2CC2)CC[C@]314	-63%
O=C(NCCOCCOCCNC(=O)c1ccccc1)c1ccccc1	12.7%
Cc1ccc(C)c(S(=O)(=O)N2CCN(C(=O)c3ccc(-n4cncn4)c([N+](=O)[O-])c3)CC2)c1	-72.1%
COc1cc(C(C(=O)NC(C)(C)C)N(Cc2ccccc2)C(=O)c2cnccn2)cc(OC)c1OC (centres unmarked)	5.8%
Cc1ccc(CNS(=O)(=O)CCNC(=O)c2ccccc2)cc1	-33.5%
O=C(c1cccc([N+](=O)[O-])c1)c1ccc2c(c1)OCCOCCOCCOCCO2	-69.8%
CC(C)=CC(=O)N1CCCC(N2CCN(c3ccccc3C)CC2)C1 (centres unmarked)	-16%
Cc1ccc(C(=O)N/C(=C\c2cn(C)c3ccccc23)C(=O)NCCCN2CCOCC2)cc1	0.137%
Cc1cc(C)c2nc(N3CCC(C(=O)N4CCN(C(=O)c5ccco5)CC4)CC3)sc2c1	-77.1%
COc1ccc(NS(=O)(=O)c2cccc(C(=O)NCC(c3ccc(OC)cc3)N3CCCC3)c2)cc1 (centres unmarked)	-46.7%
Cc1ccc(NC(=O)/C(=C/c2cccs2)NC(=O)c2ccco2)c(C)c1	-9.56%
O=C(O)Cc1cn(Cc2cccc(Cl)c2)c2ccccc12	12.6%
CCCOc1cccc(C(=O)Nc2ccc3c(c2)OCCO3)c1	0.786%
Cc1cc(C)c2cc(C#N)c(NCCCNC(=O)CCC(=O)O)nc2c1	12.2%
CN(CC(=O)Nc1ccc(Cl)cc1)C(=O)CNC(=O)Cc1cccc2ccccc12	20.1%
CC(Oc1ccc(Cl)cc1Cl)C(=O)OCC(=O)c1c(N)n(C)c(=O)n(C)c1=O (centres unmarked)	-71.2%

SMILES	hERG current change (%, negative = inhibition) at 10uM
O=C(CN1C(=O)c2cccc3cccc1c23)N1CCN(c2ccc(F)cc2)CC1	9.69%
CCOC(=O)C1CCN(C(=O)c2cc3c(=O)n4ccccc4nc3s2)CC1	-6.6%
CC1(C)OC(C)(C)/C(=C/Nc2ccccc2)C1=O	10.2%
NS(=O)(=O)c1ccc(NC(=O)CN2CCCc3ccccc32)cc1	-5.73%
O=C(CSc1ncccn1)Nc1ccccc1	3.55%
Cc1sc2ncnc(Sc3nc4ccccc4s3)c2c1C	5.53%
Cl.O=C(c1ccccc1)N1CCN(CC(O)COc2cccc3ccccc23)CC1 (centres unmarked)	-28.1%
C/C(=N\NC(=O)CN1CCN(S(=O)(=O)c2ccc(C)cc2)CC1)c1ccncc1	-77.1%
Cc1cc(=O)[nH]c(SCC(=O)Nc2ccc3c(c2)CCC3)c1C#N	-6.4%
CCOC(=O)c1c(NC(=O)CN(C)C)sc(C(=O)N(CC)CC)c1C.O=C(O)C(=O)O	-17.6%
CCCS(=O)(=O)N1CCC(C(=O)NCCCOC)CC1	-0.339%
O=C(CN1C(=O)/C(=C/c2ccccc2)Sc2ccccc21)NCCCN1CCOCC1	-42.8%
Cc1ccccc1OCC(=O)N/N=C/c1cccn1C	7.04%
COc1ccc2[nH]c(C)c(CCNCc3cn(C)c4ccccc34)c2c1.O=C(O)C(=O)O	-27.8%
O=C(CCC(=O)N1CCCC(Nc2ccccc2)C1)c1ccc(F)cc1 (centres unmarked)	-8.8%
C=CCn1c(SCCC(=O)O)nnc1-c1cccs1	6.75%
CCC(C)(C)n1nnnc1C(c1ccc(OC)cc1)N1CCN(C(=O)c2ccco2)CC1 (centres unmarked)	-41.6%
Cc1ccccc1NC(=O)C1CCC(=O)N1 (centres unmarked)	-0.504%
O=C(NCC(c1cccs1)N1CCOCC1)c1cc(S(=O)(=O)N2CCOCC2)c(Cl)cc1Cl (centres unmarked)	-9.54%
